# ELG1 genotoxic: induces genotoxicity in HEK293T cells with luciferase-tagged ELG1; 330,000 tested, 1.3% active; Potency, µM (series often up to 46 µM), most hits filed as activators; HEK293T ELG1-luciferase reporter, luminescence, 16 h; AID 504466; also: nearly all actives have a fitted effect of over 60% in size
#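 Reporter readout depends on ELG1 protein level, which increases with genetic stress. After 16 hr compound exposure at 37 °C, luciferase activity was quantified using ONE-Glo.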
# NPC1 prom act: activates the NPC1 promoter | Huh7 NPC1 promoter luciferase reporter, 24 h | 320,000 tested, 2.4% active | Potency, µM (doses to about 9.22 µM), hits mostly activators; also: nearly all actives have a fitted effect of over 60% in size
#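 Stable NPC1-promoter luciferase Huh7 line; cpd (DMSO) 24 h, 37 °C, 5% CO2; Amplite luciferase reagent 10 min RT; luminescence readout. qHTS format.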
# FLuc counter: inhibits or activates purified firefly luciferase, miR-21 counter-screen; P08659; purified FLuc, Km substrates, luminescence inhibition; Potency, µM (titrated, usually from 57.5 µM), most hits filed as inhibitors; 360,000 tested, 6.9% active; AID 588342; also: nearly all actives have a fitted effect of over 55% in size
# Target sequence (P08659 whole entry, looked up): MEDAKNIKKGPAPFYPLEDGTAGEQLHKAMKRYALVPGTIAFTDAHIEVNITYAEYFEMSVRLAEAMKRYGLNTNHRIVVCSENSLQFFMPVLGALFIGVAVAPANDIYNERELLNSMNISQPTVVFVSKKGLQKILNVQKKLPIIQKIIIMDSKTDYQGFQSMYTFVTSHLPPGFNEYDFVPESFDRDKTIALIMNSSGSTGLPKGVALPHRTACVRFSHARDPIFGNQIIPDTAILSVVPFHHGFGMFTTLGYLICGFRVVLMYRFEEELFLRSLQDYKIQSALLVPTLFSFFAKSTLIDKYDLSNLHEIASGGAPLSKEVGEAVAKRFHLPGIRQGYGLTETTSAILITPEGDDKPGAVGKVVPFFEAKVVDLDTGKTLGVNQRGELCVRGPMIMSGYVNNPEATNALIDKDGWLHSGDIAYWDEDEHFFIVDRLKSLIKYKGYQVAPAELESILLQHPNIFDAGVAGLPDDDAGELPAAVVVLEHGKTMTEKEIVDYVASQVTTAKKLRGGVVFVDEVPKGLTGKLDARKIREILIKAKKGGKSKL
#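 Purified P. pyralis luciferase, 10 nM final, with Km-level 10 uM D-luciferin and 10 uM ATP in 50 mM Tris acetate pH 7.5, 10 mM Mg acetate, 0.01% Tween-20, 0.05% BSA; 6-point qHTS titration about 60 µM downward; luminescence read.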
# ELG1 DNA repair: blocks ELG1-dependent DNA repair in HEK293T cells. 330,000 tested, 2.3% active. Potency, µM (top dose mostly 46.1 µM), most hits filed as inhibitors. HEK293T ELG1-luciferase reporter, luminescence, 16 h; DNA damage induced by 5-fluorouridine. AID 504467; also: nearly all actives have a fitted effect of over 55% in size
#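 Luminescence from the luciferase reporter, measured 30 min after ONE-Glo reagent at room temperature, was the read-out. Beforehand, 2,000 cells per well were exposed for 16 hr at 37 °C to 5-fluorouridine together with compound or vehicle.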
# SMN2 splice enh: increases expression of the SMN2 splice variant; HEK293 SMN2-luciferase splicing reporter, luminescence, 30-36 h; Potency, µM (titrated, usually from 46.1 µM), usual class: activators; 210,000 tested, 2.8% active; AID 1458; also: nearly all actives have a fitted effect of over 55% in size
#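 qHTS luciferase splicing reporter: luminescence rises when SMN2 exon 7 is included in transfected HEK293 cells. Compound exposure lasted 30-36 h at 37C, with 4.5 mM final sodium butyrate as control, followed by a ONE-Glo read.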
# Rab9 prom act: Rab9 promoter activation; Huh7 Rab9 promoter-luciferase reporter, luminescence, 24 h; Potency, µM (top dose mostly 9.22 µM), actives largely listed as activators; 320,000 tested, 2.8% active; AID 485297; also: nearly all actives have a fitted effect of over 60% in size
#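 Cells were plated at 1500 per well in reduced-serum medium with 10% FBS and left 2 h. Compound in DMSO was then added for 24 h at 37 °C. Reporter signal was read by luminescence after 10 min with luciferase detection reagent.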
# Numbers stand for hits; 0 = inactive; ? = inconclusive; - = no result shown; [ ] = remark or other dose. Sampled rows, rich in hits. Any-hit rate of the full collection: about 9.4%. Calls follow the shape of the dose curve; as a rule, active = well fitted curve in the direction sought with a large enough effect; inconclusive = small, poorly fitted or top-dose-only effect, or another doubt; inactive = no such curve, though single readings can be large; an effect the other way counts as inactive or inconclusive.
SMILES,ELG1 genotoxic,NPC1 prom act,FLuc counter,ELG1 DNA repair,SMN2 splice enh,Rab9 prom act
O=C(c1cn(-c2ccccc2)nc1-c1cccs1)N1CCOCC1,0,0,?,0,0,0
CN(C)c1ccc(C(=O)c2ccc(O)cc2O)cc1,?,?,11µM,?,?,0
Cc1nc2ccccn2c1C(=O)NCc1ccc2c(c1)OCO2,0,0,0,16.4µM,0,0
COc1cc(/C=C/C(=O)c2ccc(NS(=O)(=O)c3ccc(C)cc3)cc2)ccc1OC(F)F,0,0,0,?,0,0
Cc1ccccc1NC(=O)c1sc2nc3c(c(-c4ccco4)c2c1N)CCC3,0,0,0,23.1µM,0,0
COC(=O)Cc1ccc(NC(=O)c2ccc(Br)o2)cc1,18µM,?,17µM,?,?,?
CCOC(=O)CNC(=O)c1sc(NC(=O)c2ccccc2F)nc1C,9.2µM,?,11µM,?,-,?
COc1ccc(O[C@H]2C=C[C@@H](c3ccccc3)O[C@@H]2COC(=O)CC/C(C)=N/O[C@@H](C)c2cn([C@H](CO)Cc3ccccc3)nn2)cc1,0,0,0,?,0,0
O=C(Nc1cccc([N+](=O)[O-])c1)c1ccc2c(c1)OCCO2,?,3.55µM,7.57µM,?,17.8µM,?
CCc1ccc(CN(Cc2ccco2)c2cnc(S(C)(=O)=O)nc2C(=O)Nc2c(C)cccc2C)cc1,-,-,0,-,-,-
COc1cccc(/C=C/C(=O)OCC(=O)Nc2ccc(Cl)c(S(=O)(=O)N(C)C)c2)c1OC,0,0,13µM,0,0,0
NC(=O)COC(=O)c1ccc2noc(-c3ccccc3)c2c1,0,4µM,0,?,-,0
COc1ccccc1C(=O)Nc1nnc(SCc2cc(=O)n3ccc(C)cc3n2)s1,-,-,0,-,-,-
COc1cc(-c2cc3n(C)c(C)c(CCC(=O)NC4CCC(C)CC4)c(=O)n3n2)cc(OC)c1OC (configuration not stated),-,-,0,-,-,-
CC(C)c1ccc(OCC(=O)Nc2ccc(S(=O)(=O)Nc3ccccn3)cc2)cc1,0,0,?,0,-,0
Oc1ccccc1CNc1cccc2cccnc12,?,0,17µM,?,-,0
COCC(=O)Nc1cc(C(=O)NCCc2ccccc2)ccc1Cl,?,1.8µM,?,?,0.63µM,2µM
Cc1ccc(-c2nc(NC(=O)c3nn(C)cc3[N+](=O)[O-])sc2C)cc1C,0,0,0,9.2µM,0,0
c1csc(-c2csc(-c3cccs3)n2)c1,21µM,0,12µM,?,0,?
CN(C)N=Nc1ccc(-c2cn(Cc3ccccc3)cn2)cc1,?,2.82µM,19µM,?,-,?
CC1CCN(C(=O)CSc2nnc(-c3cccs3)o2)CC1,0,0,0,?,-,0
CCOc1ccccc1Nc1nc(-c2sc(NC(=O)c3ccco3)nc2C)cs1,0,0,0,?,0,0
Cc1oc2cc3oc(=O)c(CCC(=O)NCCCC(=O)O)c(C)c3cc2c1C,0,0,?,0,-,0
Cc1onc(-c2ccccc2)c1C(=O)Nc1ncc([N+](=O)[O-])s1,0,0,0,3.66µM,-,0
O=C(NCc1cccs1)c1ccncc1,0,0,0,0,0,0
SMILES,ELG1 genotoxic,NPC1 prom act,FLuc counter,ELG1 DNA repair,SMN2 splice enh,Rab9 prom act
COc1ccc(NC(=O)c2ccc(-c3cccc(Cl)c3C)o2)cc1,-,-,?,-,0,-
Nc1ccc2nc(SCc3ccc([N+](=O)[O-])cc3)sc2c1,0,0,21µM,0,0,0
C/C(N[C@@H]1CSCC1O)=C1/C(=O)CC2[C@@H]1C2(C)C (some centres not stated),-,-,-,-,0,-
Cc1ccc(S(=O)(=O)N/N=C\c2ccc3c(c2)OCO3)cc1C,0,0,0,0,-,0
COc1ccc(/C=C/C(=O)c2cc3cccc(OC)c3oc2=O)cc1,0,0,?,0,0,0
O=C(Nc1ccc(F)c(Cl)c1)c1ccccc1,12µM,3.2µM,11µM,?,-,1.8µM
COc1cc(S(=O)(=O)N(C)C)ccc1Br,0,0,0,0,0,0
Cc1ccccc1/C=N/Nc1ncnc2nc[nH]c12,?,?,15.1µM,?,-,?
CC(=O)Oc1ccc(/C=C2/CCc3ccccc3C2=O)cc1,?,0,0.6µM,?,-,0
COC(=O)c1cccc(Nc2nn3c(=O)c4cc5c(cc4nc3s2)OCO5)c1,-,-,?,-,0,-
NC(=NC1C2CC3CC(C2)CC1C3)Nc1ccc(I)cc1 (configuration not stated),-,-,-,-,0,-
O=C1N/C(=N\N=C\c2ccc3ncccc3c2)SC1Cc1ccc(SC(F)F)cc1 (configuration not stated),?,?,0.54µM,?,13µM,?
Cn1c(Sc2ccc(Cl)cc2)c(C=O)c2ccccc21,0,0,0,7.3µM,0,0
O=[N+]([O-])c1cc(-c2n(-c3ccccn3)c3ccccc3[n+]2-c2ccccn2)ccc1Cl,0,0,0,18µM,0,0
N#C/C(C(=O)Oc1ccccc1)=C1/Nc2ccccc2-c2ccccc21,0,0,0,0,0,0
COc1ccc(-c2csc(COC(=O)C(C)(C)C)n2)cc1,0,0,2.39µM,?,-,?
CCN(CC)CCCC(C)n1c(-c2ccccc2)nc2c(NCc3ccccc3)nc(C)nc21 (configuration not stated),-,-,-,-,0,-
O=c1c(S(=O)(=O)c2ccccc2)cn(Cc2ccc(F)cc2)c2cc(N3CCCCC3)c(F)cc12,-,-,0,-,-,-
CCOc1ccccc1CNC(=O)C(CC)n1nc(C)c2c(C)n(-c3ccccc3)nc2c1=O (configuration not stated),-,-,0,-,-,-
Cc1ccc(NC(=O)c2noc3c2CCc2ccccc2-3)cc1,21µM,4µM,7.6µM,?,?,2.8µM
O=C(N/N=C/c1cccc(F)c1)c1ccc(Cl)cc1,?,4µM,2.4µM,?,16µM,3.2µM
COc1ccc(NC(=O)CN(C)C(=O)c2cn(-c3ccccc3)nc2-c2cccs2)cc1,0,0,17µM,?,-,0
CC1CCN(C(=O)Cn2cc(SCc3ccccc3)c3ccccc32)CC1,-,-,0,-,-,-
CCC(C)(C)c1ccc(OCCCC[n+]2ccccc2)c(C(C)(C)CC)c1,0,0,0,18µM,0,0
COc1cc(/C=N/NC(=O)c2nc(C)cc(C)n2)ccc1O,0,0,?,?,?,0
SMILES,ELG1 genotoxic,NPC1 prom act,FLuc counter,ELG1 DNA repair,SMN2 splice enh,Rab9 prom act
CC(C)c1nnc(NC(=O)c2ccc3ccccc3c2)s1,?,1µM,2.1µM,?,-,1µM
O=C(c1cnccn1)N1CCC[C@@]2(CCN(c3ccccn3)C2)C1,-,-,-,-,0,-
O=[N+]([O-])c1ccccc1OCc1nc(-c2cccs2)no1,?,2.5µM,6.7µM,?,13µM,2.5µM
COC1OC(CO)C(OC2OC(C(=O)O)C(OC3OC(COS(=O)(=O)O)C(OC4OC(C(=O)O)C(OC5OC(CO)C(OC6OC(C(=O)O)C(OC7OC(COS(=O)(=O)O)C(OC8OC(C(=O)O)=C[C@H](O)C8OS(=O)(=O)O)C(O)C7NC(C)=O)[C@@H](O)C6O)C(O)C5NC(C)=O)[C@@H](O)C4O)C(O)C3NC(C)=O)[C@@H](O)C2O)C(O)C1NC(C)=O (some centres not stated),-,-,-,-,0,-
CC(C)SCCCOc1ccc(C(C)(C)C)cc1,0,0,19µM,?,0,0
CCOc1ccc(/C=C(\C#N)C(=O)Nc2ccccn2)cc1,0,0,3.4µM,0,-,0
Fc1ccc(/C=N/NC(=S)Nc2ccc(Cl)cc2Cl)cc1,0,0,0,0,-,0
Cc1ccc(N=C2NC(=O)/C(=C/C=C/c3ccco3)S2)cc1,0,0,?,0,?,0
COc1cc(NS(=O)(=O)c2ccc(NC(=O)c3ccc(C(C)=O)cc3)cc2)nc(OC)n1,-,-,?,-,0,-
CN(C)Cc1c(O)ccc2c1O/C(=C\C=C\c1ccccc1)C2=O,0,0,13µM,0,-,0
